Results reported in PubChem BioAssay (EPA / NIEHS).
Active and inactive are the calls of the source. The calls were made as follows: active = hit-call score of the fitted dose curve at least 0.9, where 1 is the maximum; inactive = score below 0.9.

Key:
[1] = biological target: Bile acid receptor (Homo sapiens) (UniProt Q96RI1); assay: ATG_IR1_CIS: Attagene CIS-FACTORIAL HepG2 Assay for human Nuclear Receptor Subfamily 1 Group H Member 4 (NR1H4), IR1 submotif (AID 2282946); conditions: IR1 reporter transcription, actives raise or lower the signal
Bile acid receptor (Homo sapiens), sequence (Q96RI1 whole entry, looked up): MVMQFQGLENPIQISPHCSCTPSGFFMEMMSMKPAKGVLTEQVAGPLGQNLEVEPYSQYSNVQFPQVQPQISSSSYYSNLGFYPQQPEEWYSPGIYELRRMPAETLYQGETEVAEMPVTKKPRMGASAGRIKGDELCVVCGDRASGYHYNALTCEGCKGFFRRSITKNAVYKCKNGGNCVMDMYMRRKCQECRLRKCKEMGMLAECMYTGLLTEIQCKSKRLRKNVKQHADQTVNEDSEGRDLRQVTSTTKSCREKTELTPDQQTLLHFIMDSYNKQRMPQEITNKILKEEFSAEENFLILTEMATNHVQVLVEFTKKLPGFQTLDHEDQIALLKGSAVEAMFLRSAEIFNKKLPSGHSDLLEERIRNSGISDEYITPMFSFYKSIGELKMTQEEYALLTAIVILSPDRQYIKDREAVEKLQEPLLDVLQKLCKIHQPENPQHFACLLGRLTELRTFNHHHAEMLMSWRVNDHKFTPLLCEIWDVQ
Procedure, shortened: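 Readout: reporter transcript levels by RT-PCR with fluorescent capillary electrophoresis, from HepG2 cells transiently transfected with multiplexed cis-regulated reporters and dosed 24 h. Gain- or loss-of-signal fitted versus DMSO negative control.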

[2] = ATG_GRE_CIS: Attagene CIS-FACTORIAL HepG2 Assay for human Glucocorticoid Response Elements (GRE) (AID 2282947); conditions: HepG2 GRE cis-reporter, Attagene multiplex mRNA; actives raise or lower the signal
Procedure, shortened: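 Cells (HepG2) bearing transfected cis-promoter reporter transcription units were treated with chemical for 24 hours. Reporter mRNA was measured via RT-PCR with capillary electrophoresis, and activity was fitted in both directions relative to DMSO.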

[3] = ATG_ISRE_CIS: Attagene CIS-FACTORIAL HepG2 Assay for human Interferon Regulatory Factor 1 (IRF1) binding to an Interferon-Stimulated Response Element (ISRE) (AID 2282948); conditions: HepG2 ISRE cis-reporter (Attagene), mRNA transcription readout; actives raise or lower the signal
Procedure, shortened: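 Multiplexed mRNA reporter readout in human liver HepG2 cells: cis-element-driven reporters transfected, compound added for 24 h, transcripts amplified, fluorescently labelled and sized by capillary electrophoresis; curve fitting bidirectional against DMSO.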

[4] = ATG_M_06_CIS: Attagene CIS-FACTORIAL HepG2 Assay for M06 Transcription Factor (Internal Marker) (AID 2282950); conditions: HepG2 Attagene CIS-FACTORIAL M06 internal marker reporter; actives raise or lower the signal
Procedure, shortened: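 Internal background marker within multiplexed cis-reporter HepG2 system. Cells transiently transfected, dosed 24 h; reporter mRNA measured by RT-PCR, HpaI digestion and capillary electrophoresis. Bidirectional fit relative to DMSO.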

[5] = biological target: Hepatocyte nuclear factor 6 (Homo sapiens) (UniProt Q9UBC0); assay: ATG_HNF6_CIS: Attagene CIS-FACTORIAL HepG2 Assay for human Hepatocyte Nuclear Factor 6 (HNF6) (AID 2282952); conditions: HepG2 Attagene cis-factorial HNF6 reporter transcription; actives raise or lower the signal
Hepatocyte nuclear factor 6 (Homo sapiens), sequence (Q9UBC0 whole entry, looked up, the tested form may be a part): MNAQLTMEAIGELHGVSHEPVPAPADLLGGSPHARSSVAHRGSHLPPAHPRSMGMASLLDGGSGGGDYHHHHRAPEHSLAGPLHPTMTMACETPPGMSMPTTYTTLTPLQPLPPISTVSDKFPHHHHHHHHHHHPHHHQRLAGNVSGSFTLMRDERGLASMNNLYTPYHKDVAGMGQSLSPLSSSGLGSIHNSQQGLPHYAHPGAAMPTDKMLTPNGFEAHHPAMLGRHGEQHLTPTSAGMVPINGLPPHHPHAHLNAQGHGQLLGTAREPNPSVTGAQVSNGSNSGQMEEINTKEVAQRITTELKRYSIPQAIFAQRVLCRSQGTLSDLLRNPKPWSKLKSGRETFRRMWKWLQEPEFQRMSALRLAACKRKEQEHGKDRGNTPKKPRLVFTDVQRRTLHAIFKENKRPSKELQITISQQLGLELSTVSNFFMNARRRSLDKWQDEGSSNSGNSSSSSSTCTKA
Procedure, shortened: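 First, HepG2 cells were transfected with the multiplexed cis reporter library and dosed with chemical for 24 h. Next, RNA was reverse-transcribed, PCR-amplified and fluorescently labelled. Finally, HpaI-digested fragments were read by capillary electrophoresis.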

[6] = biological target: Heat shock factor protein 1 (Homo sapiens) (UniProt Q00613); assay: ATG_HSE_CIS: Attagene CIS-FACTORIAL HepG2 Assay for human Heat Shock Transcription Factor 1 (HSE) (AID 2282953); conditions: HepG2 HSE cis-reporter, Attagene RNA transcription; actives raise or lower the signal
Heat shock factor protein 1 (Homo sapiens), sequence (Q00613 whole entry, looked up): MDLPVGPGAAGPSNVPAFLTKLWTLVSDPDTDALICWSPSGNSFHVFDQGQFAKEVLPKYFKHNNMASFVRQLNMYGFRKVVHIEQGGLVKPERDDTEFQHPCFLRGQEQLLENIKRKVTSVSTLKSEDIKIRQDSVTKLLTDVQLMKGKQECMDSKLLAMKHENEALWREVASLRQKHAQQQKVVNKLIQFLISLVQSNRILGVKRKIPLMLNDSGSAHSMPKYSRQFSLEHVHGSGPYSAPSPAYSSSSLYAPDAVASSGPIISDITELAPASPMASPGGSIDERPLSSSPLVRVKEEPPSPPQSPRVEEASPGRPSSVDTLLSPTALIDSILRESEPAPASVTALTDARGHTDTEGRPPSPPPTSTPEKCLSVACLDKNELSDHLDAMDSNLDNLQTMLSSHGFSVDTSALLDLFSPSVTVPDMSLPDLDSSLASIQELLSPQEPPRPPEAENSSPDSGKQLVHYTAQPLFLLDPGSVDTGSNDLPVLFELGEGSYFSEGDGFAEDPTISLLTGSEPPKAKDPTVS
Procedure, shortened: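 HepG2 cells transfected with cis-promoter reporter units sensing endogenous transcription factor activity; reporter mRNA quantified 24 h post-dose by RT-PCR and capillary electrophoresis of 6-FAM-labelled products. Bidirectional fitting against DMSO.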

[7] = ATG_MRE_CIS: Attagene CIS-FACTORIAL HepG2 Assay for human Metal Responsive Element (MRE) (AID 2282954); conditions: HepG2 MRE cis-reporter transcription, Attagene multiplex; actives raise or lower the signal
Procedure, shortened: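 Cells were transfected with cis-promoter reporter transcription units, then dosed for 24 h. RNA was reverse-transcribed, amplified, fluorescently labelled and resolved by capillary electrophoresis, and activity was fitted in both directions relative to DMSO.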

[8] = ATG_PBREM_CIS: Attagene CIS-FACTORIAL HepG2 Assay for human Phenobarbital-responsive Enhancer Module (PBREM) (AID 2282955); conditions: HepG2 PBREM cis-reporter, Attagene multiplexed transcription; actives raise or lower the signal
Procedure, shortened: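 HepG2 cells transiently transfected with multiple cis-regulated reporter transcription units; endogenous factor activity at the PBREM element measured as reporter mRNA 24 h after dosing, via RT-PCR and capillary electrophoresis of fluorescent fragments; bidirectional fitting versus DMSO.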

[9] = biological target: Paired box protein Pax-6 (Homo sapiens) (UniProt P26367); assay: ATG_Pax6_CIS: Attagene CIS-FACTORIAL HepG2 Assay for human Paired Box 6 (PAX6) (AID 2282956); conditions: HepG2 CIS-FACTORIAL PAX6 reporter transcription, RNA readout; actives raise or lower the signal
Paired box protein Pax-6 (Homo sapiens), sequence (P26367 whole entry, looked up): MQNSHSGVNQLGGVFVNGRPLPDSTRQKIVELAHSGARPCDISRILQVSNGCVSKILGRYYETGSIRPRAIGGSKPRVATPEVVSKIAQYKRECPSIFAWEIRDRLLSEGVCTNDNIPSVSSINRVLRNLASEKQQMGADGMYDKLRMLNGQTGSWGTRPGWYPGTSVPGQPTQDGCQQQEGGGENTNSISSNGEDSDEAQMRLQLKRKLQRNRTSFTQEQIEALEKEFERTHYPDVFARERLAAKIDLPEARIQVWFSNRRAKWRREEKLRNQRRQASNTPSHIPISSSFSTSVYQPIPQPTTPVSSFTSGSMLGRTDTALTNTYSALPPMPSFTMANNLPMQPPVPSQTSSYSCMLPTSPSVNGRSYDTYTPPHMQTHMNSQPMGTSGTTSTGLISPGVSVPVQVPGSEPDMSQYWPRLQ
Procedure, shortened: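 Fluorescent RT-PCR products separated by capillary electrophoresis report PAX6-linked promoter mRNA in HepG2 cells 24 h post-dose. Curves fitted bidirectionally, DMSO as negative control.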

[10] = ATG_PPRE_CIS: Attagene CIS-FACTORIAL HepG2 Assay for human Peroxisome Proliferator-activated Response Element (PPRE) (AID 2282958); conditions: HepG2 PPRE cis-element reporter, Attagene transcription factor profiling; actives raise or lower the signal
Procedure, shortened: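 HepG2 cells transiently transfected with multiplexed cis-element reporter units measure endogenous transcription factor activity. After 24 h compound exposure, reporter mRNA is quantified by RT-PCR, 6-FAM labeling, HpaI digestion and capillary electrophoresis; bidirectional fits are made against DMSO baseline.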

[11] = ATG_RORE_CIS: Attagene CIS-FACTORIAL HepG2 Assay for human RAR-related Orphan Receptor Element (RORE) (AID 2282959); conditions: HepG2 Attagene cis-factorial RORE reporter, mRNA; actives raise or lower the signal
Procedure, shortened: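 HepG2 cells transiently transfected with multiple cis-element reporter transcription units, exposed to chemical for 24 h. Reporter mRNA quantified by RT-PCR, 6-FAM primer-extension labeling, HpaI digestion and capillary electrophoresis; bidirectional fit versus DMSO baseline.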

[12] = ATG_Sox_CIS: Attagene CIS-FACTORIAL HepG2 Assay for human SRY-box transcription factor (SOX) (AID 2282960); conditions: HepG2 Attagene cis-factorial SOX reporter, mRNA; actives raise or lower the signal
Procedure, shortened: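 HepG2 cells transiently transfected with cis-element-driven multiple reporter transcription units, dosed 24 h; reporter mRNA measured by RT-PCR, FAM labelling, HpaI digestion and capillary electrophoresis. Bidirectional fit versus DMSO baseline.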

[13] = biological target: Transcription factor Sp1 (Homo sapiens) (UniProt P08047); assay: ATG_Sp1_CIS: Attagene CIS-FACTORIAL HepG2 Assay for human Specificity Protein 1 (Sp1) (AID 2282961); conditions: HepG2 Sp1 cis-reporter transcription, actives raise or lower the signal
Transcription factor Sp1 (Homo sapiens), sequence (P08047 whole entry, looked up): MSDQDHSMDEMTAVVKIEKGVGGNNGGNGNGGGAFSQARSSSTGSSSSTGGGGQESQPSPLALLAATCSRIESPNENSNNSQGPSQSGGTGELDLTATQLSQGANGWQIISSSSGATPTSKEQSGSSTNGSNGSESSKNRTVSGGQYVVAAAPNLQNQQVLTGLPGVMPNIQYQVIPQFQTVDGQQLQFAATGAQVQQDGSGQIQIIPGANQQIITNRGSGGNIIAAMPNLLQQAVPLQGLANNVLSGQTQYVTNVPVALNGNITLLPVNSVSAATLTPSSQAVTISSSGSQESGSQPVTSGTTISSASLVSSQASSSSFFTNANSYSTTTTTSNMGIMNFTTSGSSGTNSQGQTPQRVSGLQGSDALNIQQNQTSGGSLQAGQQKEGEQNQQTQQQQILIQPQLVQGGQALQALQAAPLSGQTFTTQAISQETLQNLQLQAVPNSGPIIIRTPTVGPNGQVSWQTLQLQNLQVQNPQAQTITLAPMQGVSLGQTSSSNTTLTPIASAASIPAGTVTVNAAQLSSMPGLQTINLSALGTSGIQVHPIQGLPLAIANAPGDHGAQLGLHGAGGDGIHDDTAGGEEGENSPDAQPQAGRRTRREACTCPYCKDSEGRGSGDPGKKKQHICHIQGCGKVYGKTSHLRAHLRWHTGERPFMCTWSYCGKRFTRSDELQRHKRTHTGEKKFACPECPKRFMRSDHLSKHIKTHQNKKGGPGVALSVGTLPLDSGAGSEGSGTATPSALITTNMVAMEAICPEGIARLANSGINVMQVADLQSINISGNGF
Procedure, shortened: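 HepG2 cells transiently transfected with multiple reporter transcription units driven by cis-regulatory elements; Sp1-responsive reporter mRNA measured 24 h after dosing by RT-PCR and capillary electrophoresis fluorescence, fitted bidirectionally against DMSO baseline.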

[14] = ATG_SREBP_CIS: Attagene CIS-FACTORIAL HepG2 Assay for human Sterol Regulatory Element Binding (SREBP) (AID 2282962); conditions: HepG2 Attagene cis-factorial SREBP reporter, mRNA; actives raise or lower the signal
Procedure, shortened: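 Endogenous factor activity is measured in HepG2 through multiplexed reporter units under cis-element control. Following a 24 h incubation, reporter transcripts are reverse-transcribed, PCR-amplified and sized by capillary electrophoresis; activity is fitted in both directions relative to DMSO.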

[15] = biological target: Signal transducer and activator of transcription 3 (Homo sapiens) (UniProt P40763); assay: ATG_STAT3_CIS: Attagene CIS-FACTORIAL HepG2 Assay for human Signal Transducer and Activator of Transcription 3 (STAT3) (AID 2282963); conditions: HepG2, Attagene cis-factorial STAT3 reporter transcription; actives raise or lower the signal
Signal transducer and activator of transcription 3 (Homo sapiens), sequence (P40763 whole entry, looked up): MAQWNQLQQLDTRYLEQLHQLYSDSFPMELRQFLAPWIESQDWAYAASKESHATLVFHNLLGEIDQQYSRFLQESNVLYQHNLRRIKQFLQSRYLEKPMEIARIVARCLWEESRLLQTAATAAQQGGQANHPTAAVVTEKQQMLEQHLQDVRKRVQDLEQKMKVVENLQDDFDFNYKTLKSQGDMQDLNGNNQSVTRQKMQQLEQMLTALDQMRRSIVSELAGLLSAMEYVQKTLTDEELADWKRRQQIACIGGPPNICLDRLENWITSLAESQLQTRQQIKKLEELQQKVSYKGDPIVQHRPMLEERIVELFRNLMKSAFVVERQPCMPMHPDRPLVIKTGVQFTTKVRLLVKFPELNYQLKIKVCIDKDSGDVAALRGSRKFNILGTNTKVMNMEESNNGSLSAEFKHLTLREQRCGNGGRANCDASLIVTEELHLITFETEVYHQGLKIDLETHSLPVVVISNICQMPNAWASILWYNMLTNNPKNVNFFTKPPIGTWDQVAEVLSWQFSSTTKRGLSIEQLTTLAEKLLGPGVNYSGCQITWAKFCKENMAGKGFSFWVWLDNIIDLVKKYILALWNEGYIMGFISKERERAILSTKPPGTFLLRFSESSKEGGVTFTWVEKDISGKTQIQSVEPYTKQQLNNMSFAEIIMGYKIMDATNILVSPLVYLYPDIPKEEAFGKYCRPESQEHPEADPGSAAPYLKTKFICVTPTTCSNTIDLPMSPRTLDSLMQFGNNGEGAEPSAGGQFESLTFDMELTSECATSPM
Procedure, shortened: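 HepG2, MRTU-transfected, 24 h dosing. RNA → RT → PCR → FAM label → HpaI → CE. Bidirectional fit vs DMSO.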

[16] = ATG_TA_CIS: Attagene CIS-FACTORIAL HepG2 Assay for human TA Basal Promoter (AID 2282964); conditions: HepG2 Attagene CIS-factorial TA basal promoter reporter; actives raise or lower the signal
Procedure, shortened: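 HepG2 cells transiently transfected with multiple reporter units under cis promoter elements, reporting endogenous transcription factor activity; this endpoint tracks the TA basal promoter as background control. Reporter mRNA after 24 h dosing measured by RT-PCR/capillary electrophoresis; bidirectional fits versus DMSO.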

[17] = ATG_TCF_b_cat_CIS: Attagene CIS-FACTORIAL HepG2 Assay for human T-Cell-Factor with beta-catenin (TCF/b-cat) (AID 2282965); conditions: HepG2 TCF/beta-catenin cis-reporter transcription, actives raise or lower the signal
Procedure, shortened: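 In this cis-format system, transfected HepG2 cells report endogenous transcription factor activity. Readout after 24 h exposure is reporter transcript abundance from RT-PCR and capillary electrophoresis, analysed for gain or loss of signal versus DMSO.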

[18] = ATG_M_32_CIS: Attagene CIS-FACTORIAL HepG2 Assay for M32 Transcription Factor (Internal Marker) (AID 2282949); conditions: HepG2 Attagene cis-factorial M32 reporter, mRNA; actives raise or lower the signal;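 also: background control marker of the multiplexed CIS panel rather than a real target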
Procedure, shortened: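 HepG2 human liver cells transiently transfected with cis-promoter-driven multiple reporter transcription units, dosed 24 h. Reporter mRNA quantified by RT-PCR, FAM-labelled primer extension, HpaI digest and capillary electrophoresis; bidirectional fit versus DMSO baseline.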

[19] = biological target: Hypoxia-inducible factor 1-alpha (Homo sapiens) (UniProt Q16665); assay: ATG_HIF1a_CIS: Attagene CIS-FACTORIAL HepG2 Assay for human Hypoxia Inducible Factor 1 (HIF1A) (AID 2282951); conditions: HepG2 Attagene cis-factorial HIF1a reporter transcription; actives raise or lower the signal
Hypoxia-inducible factor 1-alpha (Homo sapiens), sequence (Q16665 whole entry, looked up): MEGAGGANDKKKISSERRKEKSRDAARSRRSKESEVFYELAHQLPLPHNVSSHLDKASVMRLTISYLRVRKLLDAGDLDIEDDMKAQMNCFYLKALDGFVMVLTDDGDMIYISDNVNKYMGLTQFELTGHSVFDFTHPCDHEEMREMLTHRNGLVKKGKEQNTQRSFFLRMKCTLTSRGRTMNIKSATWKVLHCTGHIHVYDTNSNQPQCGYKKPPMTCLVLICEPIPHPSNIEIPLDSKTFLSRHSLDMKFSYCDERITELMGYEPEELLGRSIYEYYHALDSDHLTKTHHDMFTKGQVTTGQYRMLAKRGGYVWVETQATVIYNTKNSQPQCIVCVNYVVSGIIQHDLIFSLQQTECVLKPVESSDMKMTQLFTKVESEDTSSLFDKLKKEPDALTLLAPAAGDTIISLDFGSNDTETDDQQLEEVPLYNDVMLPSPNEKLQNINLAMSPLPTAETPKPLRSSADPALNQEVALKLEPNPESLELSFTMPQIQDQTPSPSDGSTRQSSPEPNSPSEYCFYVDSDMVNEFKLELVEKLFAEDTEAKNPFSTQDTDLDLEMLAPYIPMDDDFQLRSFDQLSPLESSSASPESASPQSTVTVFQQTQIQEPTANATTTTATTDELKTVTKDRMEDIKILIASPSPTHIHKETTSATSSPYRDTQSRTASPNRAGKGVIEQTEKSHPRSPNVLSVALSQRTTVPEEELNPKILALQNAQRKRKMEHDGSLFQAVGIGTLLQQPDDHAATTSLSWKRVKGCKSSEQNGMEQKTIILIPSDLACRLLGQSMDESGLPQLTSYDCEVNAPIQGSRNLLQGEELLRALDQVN
Procedure, shortened: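 HepG2 cells transiently transfected with multiplexed cis-promoter reporter units; reporter mRNA read 24 h after dosing by RT-PCR, 6-FAM primer-extension labelling, HpaI digestion and capillary electrophoresis. Bidirectional fit versus DMSO baseline.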

[20] = ATG_PXRE_CIS: Attagene CIS-FACTORIAL HepG2 Assay for human Pregnane X Receptor Element (PXRE) (AID 2282957); conditions: HepG2 Attagene CIS-FACTORIAL PXRE reporter, mRNA; actives raise or lower the signal
Procedure, shortened: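 After a 24 h chemical incubation, total RNA from transfected HepG2 cells was reverse-transcribed and reporter cDNA amplified, FAM-labeled, HpaI-digested and sized by capillary electrophoresis. DMSO served as baseline for bidirectional curve fitting.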

Measured: AC50

CC(=O)C(C)=O
active: [1] 28.8 µM
not listed: [18] | [19] | [20]
inactive: all other assays above

CC(C)(C)C(=O)c1ccccc1
active: [20] 53 µM
not listed: [5] | [10]
inactive: all other assays above

CC(=O)OCC=Cc1ccccc1
active: [20] 32.1 µM
not listed: [5] | [14] | [15] | [18]
inactive: all other assays above

CCC(O)CO (stereo not drawn)
active: [20] 0.0826 µM
not listed: [5] | [11]
inactive: all other assays above

Clc1ccc(Cl)c(Cl)c1Cl
not listed: [5] | [16]
inactive: all other assays above

CCCCC/C=C/C=C/C=O
active: [1] 144 µM | [19] 100 µM | [9] 100 µM | [20] 26.6 µM
not listed: [6] | [14]
inactive: all other assays above

OCCN1CCNCC1
not listed: [6] | [10] | [11] | [16]
inactive: all other assays above

O=C(O)CCCCCCCCCCC(=O)O
not listed: [10] | [18]
inactive: all other assays above

Nc1cc(N)cc(C(=O)O)c1
not listed: [5] | [7] | [8]
inactive: all other assays above

CCCCCCOC(=O)CC
not listed: [5] | [6] | [11] | [12] | [14]
inactive: all other assays above

O=C(O)c1snc(Cl)c1Cl
active: [3] 136 µM | [5] 153 µM | [7] 161 µM | [9] 188 µM | [20] 26.8 µM | [12] 173 µM | [17] 167 µM
not listed: [6] | [10] | [11]
inactive: all other assays above

CC(=O)Nc1ccccc1O
not listed: [2]
inactive: all other assays above

Cc1c(N(C)C)c(=O)n(-c2ccccc2)n1C
active: [20] 153 µM
not listed: [5] | [10] | [17] | [19]
inactive: all other assays above

CC(C)(C#N)c1cc(Cn2cncn2)cc(C(C)(C)C#N)c1
not listed: [6] | [10] | [20]
inactive: all other assays above

OCc1cccnc1
not listed: [10] | [15] | [19] | [20]
inactive: all other assays above

CC(=O)OCc1ccc2c(c1)OCO2
active: [20] 26.9 µM
not listed: [6] | [10] | [14]
inactive: all other assays above
